Measured values taken from PubChem BioAssay (Tox21).
Results filed as inconclusive are left out. Active and inactive are the calls of the source. Unless noted, calls come from the whole dose curve.

Tests used:
[1] = qHTS assay to identify small molecule agonists of the vitamin D receptor (VDR) signaling pathway - cell viability counter screen (AID 743224; active = well fitted curve in the direction sought with a large enough effect in the repeat runs; an effect the other way counts as inactive or inconclusive; note: series mostly up to about 63 µM; nearly all actives have a fitted effect of over 50% in size)
Outline: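 CellTiter-Glo viability readout on VDR-bla cells, measured after 16 h of compound treatment at 37C in the same wells.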

[2] = qHTS assay to identify small molecule agonists of the NFkB signaling pathway - cell viability counter screen (AID 1159515); note: series mostly up to about 61 µM; nearly all actives have a fitted effect of over 55% in size
Outline: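 Tox21 library compounds were tested for cytotoxicity against NFkB-bla ME-180 cells during a 5 hr exposure at 37 C. CellTiter-Glo luminescence served as the viability read-out.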

[3] = qHTS assay to identify small molecule agonists of the endoplasmic reticulum stress response signaling pathway (AID 1159516; active = well fitted activation curve with a large enough effect in the signal ratio in the repeat runs, not every such curve was filed as active; the % refers to the signal ratio)
Outline: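 Fluorescence at 460 and 530 nm (405 nm excitation) reports beta-lactamase from an ER stress response element in HeLa cells treated 5 hr at 37 C.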

[4] = qHTS assay to identify small molecule agonists of the endoplasmic reticulum stress response signaling pathway - cell viability counter screen (AID 1159517); note: series mostly up to about 61 µM; nearly all actives have a fitted effect of over 50% in size
Outline: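 In parallel with the ESRE reporter read, cytotoxicity was scored by CellTiter-Glo luminescence (30 min, room temperature) on HeLa ESRE-bla cells dosed for 5 hr.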

[5] = qHTS assay to identify small molecule antagonists of the retinoid-related orphan receptor gamma (ROR-gamma) signaling pathway - cell viability counter screen (AID 1159520; active = well fitted curve in the direction sought with a large enough effect in the repeat runs; an effect the other way counts as inactive or inconclusive; note: nearly all actives have a fitted effect of over 50% in size)
Outline: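 Tet-on ROR gamma CHO cells were given compounds for 2 hr, then doxycycline hyclate at 1 uM final, and incubated 16 hr at 37 C. Viability was measured as ATP content by CellTiter-Glo luminescence.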

[6] = molecular target: Nuclear receptor ROR-gamma (Homo sapiens) (UniProt P51449); assay: qHTS assay to identify small molecule antagonists of the retinoid-related orphan receptor gamma (ROR-gamma) signaling pathway (AID 1159521; active = well fitted curve in the direction sought with a large enough effect in the repeat runs; an effect the other way counts as inactive or inconclusive; note: nearly all actives have a fitted effect of over 50% in size; note: potency is the fitted concentration of half-maximal effect)
Outline: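 Decreased RORE-driven luciferase luminescence indicates antagonism. Tet-on RORγ CHO cells received compound, then 1 uM final doxycycline 2 h later; signal read after 16 h incubation.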

[7] = qHTS assay to identify small molecule agonists of the AP-1 signaling pathway - cell viability counter screen (AID 1159525); note: nearly all actives have a fitted effect of over 55% in size
Outline: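 Same-well cytotoxicity counter screen of the Tox21 10K library in ME-180 cells. The readout is ATP-dependent luminescence after 5 h compound treatment. Data are normalised to DMSO and tetra n-octyl ammonium bromide controls.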

[8] = qHTS assay to identify small molecule agonists of the AP-1 signaling pathway (AID 1159526); note: potency is the fitted concentration of half-maximal effect
[9] = molecular target: Retinoic acid receptor RXR-alpha (Homo sapiens) (UniProt P19793); assay: qHTS assay to identify small molecule agonists of the RXR signaling pathway (AID 1159527); note: nearly all actives have a fitted effect of over 35% in size; note: potency is the fitted concentration of half-maximal effect
Retinoic acid receptor RXR-alpha (Homo sapiens), sequence (P19793 whole entry, looked up): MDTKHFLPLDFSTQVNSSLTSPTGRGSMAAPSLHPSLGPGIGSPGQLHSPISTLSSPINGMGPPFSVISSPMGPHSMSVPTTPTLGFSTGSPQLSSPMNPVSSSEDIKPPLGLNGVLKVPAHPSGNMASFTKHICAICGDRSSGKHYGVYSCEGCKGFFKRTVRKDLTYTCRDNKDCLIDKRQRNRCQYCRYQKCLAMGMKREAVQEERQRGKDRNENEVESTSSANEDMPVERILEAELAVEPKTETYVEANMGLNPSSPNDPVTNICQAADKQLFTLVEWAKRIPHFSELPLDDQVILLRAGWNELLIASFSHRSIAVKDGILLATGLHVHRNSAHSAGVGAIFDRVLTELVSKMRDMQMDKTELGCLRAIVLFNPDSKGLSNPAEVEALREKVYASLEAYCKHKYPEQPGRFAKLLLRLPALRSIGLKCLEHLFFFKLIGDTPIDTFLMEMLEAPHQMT
Outline: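 16 hr incubation of compound-treated RXR-alpha-UAS-bla HEK 293T cells (2% charcoal-stripped FBS, 37 C) preceded a 2 hr room-temperature LiveBLAzer FRET substrate step and blue/green fluorescence measurement.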

[10] = qHTS assay to identify small molecule antagonists of the vitamin D receptor (VDR) signaling pathway - cell viability counter screen (AID 743225; active = well fitted curve in the direction sought with a large enough effect in the repeat runs; an effect the other way counts as inactive or inconclusive; note: nearly all actives have a fitted effect of over 50% in size)
Outline: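 Parallel cytotoxicity test: VDR-UAS-bla HEK 293T, 3 nM (final) 1-alpha,25-dihydroxyvitamin D3 with test compound, 16 h, 37C. Endpoint is CellTiter-Glo luminescence in the same wells.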

Measured: Potency

O=c1[nH]cnc2ccccc12
inactive: [1] | [2] | [3] | [4] | [5] | [6] | [7] | [8] | [9]

CN(C)CC[C@@H](c1ccc(Br)cc1)c1ccccn1
inactive: [1] | [10] | [2] | [3] | [4] | [5] | [6] | [7] | [8] | [9]

C1=Cc2ccccc2C1
inactive: [1] | [10] | [2] | [3] | [4] | [5] | [6] | [7] | [8] | [9]

Nc1nc(N)c(-c2ccccc2)s1
inactive: [1] | [2] | [3] | [4] | [5] | [6] | [7] | [8]

CC(C(=O)O)c1ccc(C(=O)c2ccccc2)s1 (stereo not drawn)
inactive: [1] | [2] | [3] | [4] | [5] | [6] | [7] | [8]

c1ccc(-c2nc[nH]c2-c2ccccc2)cc1
inactive: [1] | [2] | [3] | [4] | [5] | [6] | [7] | [8]

Cc1cccc(OCCOc2cccc(C)c2)c1
inactive: [1] | [2] | [3] | [4] | [5] | [6] | [7] | [8]

CCCCOC(=O)/C=C\C(=O)OCCCC
inactive: [1] | [10] | [2] | [3] | [4] | [5] | [6] | [7] | [8] | [9]

CC(=O)c1ccc2c(c1)[C@H](NC(=O)c1ccc(F)cc1)[C@@H](O)C(C)(C)O2
inactive: [1] | [2] | [3] | [4] | [5] | [6] | [7] | [8]

Cc1nc2ccccc2n1Cc1ccc(Cl)cc1
inactive: [2] | [3] | [4] | [5] | [7] | [8]
active: [6] 2.66 µM

CCCCOCCOCCOCCOCCO
inactive: [1] | [2] | [3] | [4] | [5] | [6] | [7] | [8]

CNCC[C@@H](Oc1ccccc1C)c1ccccc1
active: [8] 21.3 µM
inactive: [10] | [2] | [3] | [4] | [5] | [6] | [7] | [9]

Cc1ccc2c(ccc3ccccc32)c1
inactive: [10] | [2] | [3] | [4] | [5] | [6] | [7] | [8] | [9]

CC(C)(C)c1cc(CCC(=O)OCC(COC(=O)CCc2cc(C(C)(C)C)c(O)c(C(C)(C)C)c2)(COC(=O)CCc2cc(C(C)(C)C)c(O)c(C(C)(C)C)c2)COC(=O)CCc2cc(C(C)(C)C)c(O)c(C(C)(C)C)c2)cc(C(C)(C)C)c1O
inactive: [1] | [2] | [3] | [4] | [5] | [6] | [7] | [8]

CCOC(=O)C1=NN(c2ccccc2)C(=O)C1
inactive: [1] | [2] | [3] | [4] | [5] | [6] | [7] | [8] | [9]

COc1ccc2[nH]c(S(=O)Cc3ncc(C)c(OC)c3C)nc2n1 (stereo not drawn)
inactive: [1] | [2] | [3] | [4] | [5] | [6] | [7] | [8]

O=C(NN1CCCC1)NS(=O)(=O)c1ccc(Cl)cc1
inactive: [1] | [10] | [2] | [3] | [4] | [5] | [6] | [7] | [8] | [9]

CC(CN)CCCN (stereo not drawn)
inactive: [1] | [2] | [3] | [4] | [5] | [6] | [7] | [8]

CC(=O)c1c(C)c([N+](=O)[O-])c(C(C)(C)C)c([N+](=O)[O-])c1C
active: [9] 21.9 µM
inactive: [1] | [10] | [2] | [3] | [4] | [5] | [6] | [7] | [8]

CC(C)CC=O
inactive: [1] | [2] | [3] | [4] | [5] | [6] | [7] | [8]

Oc1ccc(Sc2ccc(O)cc2)cc1
inactive: [1] | [10] | [2] | [3] | [4] | [5] | [6] | [7] | [8] | [9]

CCN(CC)C(C)=O
inactive: [1] | [2] | [3] | [4] | [5] | [6] | [7] | [8]

COCCO
inactive: [1] | [2] | [3] | [4] | [5] | [6] | [7] | [8] | [9]

CCCCCCCCCCCCC(=O)O
inactive: [1] | [2] | [3] | [4] | [5] | [6] | [7] | [8]

CN(C)CCCNCCCN
inactive: [1] | [2] | [3] | [4] | [5] | [6] | [7] | [8]

C1CCC2OC2C1 (stereo not drawn)
inactive: [1] | [10] | [2] | [3] | [4] | [5] | [6] | [7] | [8] | [9]

C[C@H](CCC(=O)O)[C@H]1CC[C@H]2[C@@H]3[C@H](O)C[C@@H]4C[C@H](O)CC[C@]4(C)[C@H]3CC[C@]12C
inactive: [1] | [2] | [3] | [4] | [5] | [6] | [7] | [8]

Cc1cc(C)c(S(=O)(=O)O)cc1N=Nc1cc(S(=O)(=O)O)c2ccccc2c1O
inactive: [1] | [10] | [2] | [3] | [4] | [5] | [6] | [7] | [8] | [9]

CCCCCCCCC(CO)CCCCCC (stereo not drawn)
inactive: [1] | [10] | [2] | [3] | [4] | [5] | [6] | [7] | [8] | [9]

COC(=O)CSc1cc(N=c2sc(=O)n3n2CCCC3)c(F)cc1Cl
inactive: [1] | [2] | [3] | [4] | [5] | [6] | [7] | [8] | [9]

CCN(CC)CCOc1ccc2c(c1)C(=O)c1cc(OCCN(CC)CC)ccc1-2
inactive: [2] | [3] | [4] | [5] | [6] | [7] | [8]

O=C(CC(=O)c1ccccc1)c1ccccc1
inactive: [2] | [3] | [4] | [5] | [6] | [7]

CCCCCC(CO)CCC (stereo not drawn)
inactive: [1] | [2] | [3] | [4] | [5] | [6] | [7] | [8]

O=C(O)C(c1ccc(Cl)cc1)c1ccc(Cl)cc1
inactive: [1] | [2] | [3] | [4] | [5] | [6] | [7] | [8]

CN1CCC(OC(c2ccccc2)c2ccccc2)CC1
inactive: [1] | [10] | [2] | [3] | [4] | [5] | [6] | [7] | [8] | [9]

C=CC[N+]1([C@H]2C[C@H]3[C@@H]4CC[C@H]5C[C@H](OC(C)=O)[C@@H](N6CCCCC6)C[C@]5(C)[C@H]4CC[C@]3(C)[C@H]2OC(=O)CC)CCCCC1
inactive: [1] | [10] | [2] | [3] | [4] | [5] | [6] | [7] | [8] | [9]

CC(=O)OC/C=C/c1ccccc1
inactive: [1] | [2] | [3] | [4] | [5] | [6] | [7] | [8] | [9]

CC[C@H](C)[C@H](N)C(=O)O
inactive: [1] | [10] | [2] | [3] | [4] | [5] | [6] | [7] | [8] | [9]

O=C1CCCCCO1
inactive: [1] | [2] | [3] | [4] | [5] | [6] | [7] | [8]

CCOc1cc(OCC)c(C(=O)CCC(=O)O)cc1OCC
inactive: [1] | [10] | [2] | [3] | [4] | [5] | [6] | [7] | [8]

O=C(c1ccc(O)cc1)c1ccc(O)cc1
inactive: [1] | [2] | [3] | [4] | [5] | [6] | [7] | [8]

N#CCCNCCC#N
inactive: [1] | [10] | [2] | [3] | [4] | [5] | [6] | [7] | [8]

CCCCCCCCN(C)C
inactive: [1] | [10] | [2] | [3] | [4] | [5] | [6] | [7] | [8]

Cc1ccc(C(=O)C(C)CN2CCCCC2)cc1 (stereo not drawn)
inactive: [1] | [10] | [2] | [3] | [4] | [5] | [6] | [7] | [8]

CCOC(=S)SSC(=S)OCC
inactive: [1] | [10] | [2] | [3] | [4] | [5] | [6] | [7] | [8]

CCC(=O)OC(C)(C)C1CC=C(C)CC1 (stereo not drawn)
inactive: [1] | [10] | [2] | [3] | [4] | [5] | [6] | [7] | [8]

O=[N+]([O-])c1cccc(Cl)c1Cl
inactive: [1] | [10] | [2] | [3] | [4] | [5] | [6] | [7] | [8]

O=CNc1ccccc1
inactive: [1] | [10] | [2] | [3] | [4] | [5] | [6] | [7] | [8]

CCC(C)N(C)C(=O)c1cc2ccccc2c(-c2ccccc2Cl)n1 (stereo not drawn)
inactive: [1] | [10] | [2] | [3] | [4] | [5] | [6] | [7] | [8]
